In PubChem BioAssay one finds nuclear beta-catenin stimulation data, which are given here for 38 compounds.

This assay is described as follows: Wnt pathway potentiators raising nuclear beta-catenin – imaging, WNT3A-conditioned medium, mouse C2C12, NPC library, primary screen (AID 1117326). Further: reference of the scale not given here. The conditions noted are these: stimulation, at 2 µM, stronger effect = higher value.
With `Cc1c(N(C)C)c(=O)n(-c2ccccc2)n1C`, the nuclear beta-catenin stimulation turned out to be 0.6%.

As for `O=C(O)[C@@H]1[C@H]2C[C@H]3c4[nH]c5ccccc5c4CCN3C[C@@H]2CC[C@@H]1O`, the nuclear beta-catenin stimulation came out at 1.8%.

Take `COc1cc(N)c(Cl)cc1C(=O)NC1CCN(Cc2ccccc2)CC1`: the nuclear beta-catenin stimulation is 0.9%.

On to `Cc1cc2c(C(C)C)c(O)c(O)c(C=O)c2c(O)c1-c1c(C)cc2c(C(C)C)c(O)c(O)c(C=O)c2c1O`, for which the nuclear beta-catenin stimulation was found to be 6.3%.

Take `CC(C)(C(=O)c1cccnc1)c1cccnc1`: the nuclear beta-catenin stimulation was determined as 1.3%.

As for `CC1CC(OC(=O)C(O)c2ccccc2)CC(C)(C)N1C` (stereo not drawn), the nuclear beta-catenin stimulation was -0.1%.

Take `CCc1c(C)[nH]c2c1C(=O)C(CN1CCOCC1)CC2` (stereo not drawn): the nuclear beta-catenin stimulation was -0.2%.

Take `CC(C)(C)NC(=O)[C@H]1CC[C@H]2[C@@H]3CC[C@H]4NC(=O)C=C[C@]4(C)[C@H]3CC[C@]12C`: the nuclear beta-catenin stimulation was determined as 2%.

`CCC(=O)O[C@]1(C(=O)SCF)[C@H](C)C[C@H]2[C@@H]3C[C@H](F)C4=CC(=O)C=C[C@]4(C)[C@@]3(F)[C@@H](O)C[C@@]21C`: the nuclear beta-catenin stimulation is 2.7%.

`Cc1c(Nc2ncccc2C(=O)O)cccc1C(F)(F)F`: the nuclear beta-catenin stimulation was -0.2%.

For `CCOC(=O)OC(C)OC(=O)[C@@H]1N2C(=O)[C@@H](NC(=O)[C@H](N)c3ccccc3)[C@H]2SC1(C)C` (stereo partly drawn), the nuclear beta-catenin stimulation worked out at 2.5%.

As for `CCCOc1ccc(C(=O)OCCN(CC)CC)cc1N`, the nuclear beta-catenin stimulation came to 5.7%.

Turning to `N#Cc1ccc(C(c2ccc(C#N)cc2)n2cncn2)cc1`, the nuclear beta-catenin stimulation was 0%.

As to `CCCCN(CCCC)CCC(O)c1cc2c(Cl)cc(Cl)cc2c2cc(C(F)(F)F)ccc12` (stereo not drawn), the nuclear beta-catenin stimulation was determined as 0.7%.

`CCN1CCN(C(=O)N[C@@H](C(=O)N[C@@H]2C(=O)N3C(C(=O)O)=C(CSc4nnnn4C)CS[C@H]23)c2ccc(O)cc2)C(=O)C1=O`: the nuclear beta-catenin stimulation was -1.5%.

As for `CCC1=C(C)CN(C(=O)NCCc2ccc(S(=O)(=O)NC(=O)NC3CCC(C)CC3)cc2)C1=O` (stereo not drawn), the nuclear beta-catenin stimulation is -1.7%.

For `CCOC(=O)n1ccn(C)c1=S`, the nuclear beta-catenin stimulation is -0.4%.

In the case of `CC(=O)OCC(=O)[C@@]1(O)[C@H](C)C[C@H]2[C@@H]3CCC4=CC(=O)C=C[C@]4(C)[C@@]3(F)[C@@H](O)C[C@@]21C`, the nuclear beta-catenin stimulation was -2.1%.

`COc1ccc(C(=O)c2ccccc2O)c(O)c1`: the nuclear beta-catenin stimulation was 0.4%.

With `C[C@@H]1C[C@H]2[C@@H]3C[C@H](F)C4=CC(=O)C=C[C@]4(C)[C@@]3(F)[C@@H](O)C[C@]2(C)[C@@]1(O)C(=O)CO`, the nuclear beta-catenin stimulation was found to be 0.3%.

As to `COc1cc(C)nc(-n2nc(C)cc2OC)n1`, the nuclear beta-catenin stimulation is -0.3%.

Turning to `CN1CCC(=C2c3ccccc3CCc3sccc32)CC1`, the nuclear beta-catenin stimulation was -1.1%.

With `COc1ncnc(NS(=O)(=O)c2ccc(N)cc2)c1OC`, the nuclear beta-catenin stimulation is 3.5%.

Consider `CC(C)N=C(N)/N=C(\N)Nc1ccc(Cl)cc1`, for which the nuclear beta-catenin stimulation was found to be 0.3%.

As for `Cc1cccc(C)c1NC(=O)C(C)N` (stereo not drawn), the nuclear beta-catenin stimulation is 1.2%.

On to `COc1cc(OC)c(C(=O)CCCN2CCCC2)c(OC)c1`, for which the nuclear beta-catenin stimulation was found to be 0.3%.

Take `CCOc1cc(CC(=O)N[C@@H](CC(C)C)c2ccccc2N2CCCCC2)ccc1C(=O)O`: the nuclear beta-catenin stimulation is 0.2%.

On to `O=C(O)/C=C/c1ccc(Cn2ccnc2)cc1`, for which the nuclear beta-catenin stimulation came out at 1.2%.

Take `Nc1ncnc2c1ncn2[C@@H]1O[C@H](COP(=O)(O)O)[C@@H](O)[C@H]1O`: the nuclear beta-catenin stimulation was found to be 3.8%.

Regarding `Nc1[nH]c(=O)ncc1F`, the nuclear beta-catenin stimulation worked out at 1.7%.

With `Nc1ccc(S(=O)(=O)Nc2ccc(Cl)nn2)cc1`, the nuclear beta-catenin stimulation is 4.5%.

Turning to `CC[C@]12CCCN3CCc4c(n(c5ccccc45)[C@@](O)(C(=O)OC)C1)[C@@H]32`, the nuclear beta-catenin stimulation was -0.6%.

On to `C#C[C@]1(O)CC[C@H]2[C@@H]3CCc4cc(OC)ccc4[C@H]3CC[C@@]21C`, for which the nuclear beta-catenin stimulation was determined as 0.6%.

In the case of `Oc1ccc(OCc2ccccc2)cc1`, the nuclear beta-catenin stimulation came to 1.1%.

As for `O=C(CCCCC(=O)Nc1c(I)cc(I)c(C(=O)O)c1I)Nc1c(I)cc(I)c(C(=O)O)c1I`, the nuclear beta-catenin stimulation was determined as 3.3%.

As for `CCCc1c(OCCCCc2nn[nH]n2)ccc(C(C)=O)c1O`, the nuclear beta-catenin stimulation was found to be 1.2%.

Regarding `CNNCc1ccc(C(=O)NC(C)C)cc1`, the nuclear beta-catenin stimulation was 1%.

Regarding `C[C@H](N)[C@H](O)c1cccc(O)c1`, the nuclear beta-catenin stimulation was -0.1%.
